Where “and” joins values, the source holds several entries; their conditions need not be identical. Equal values may be shown once. Records with an inconclusive call do not appear. Calls of active or inactive are those of the source. Unless noted, the rule behind the calls is not given here.
Columns and labels:
[1] = target: ATP-dependent translocase ABCB1 (Homo sapiens) (UniProt P08183); assay: MDR1 (ABCB1) efflux transporter inhibition, cell-based (AID 377; in the data active = fluorescence slope change above about 50%); details: MDR1-expressing cells, fluorescent substrate accumulation slope; stronger effect = higher value; concentration not given here
Chain of ATP-dependent translocase ABCB1 (Homo sapiens) (P08183 whole entry, looked up): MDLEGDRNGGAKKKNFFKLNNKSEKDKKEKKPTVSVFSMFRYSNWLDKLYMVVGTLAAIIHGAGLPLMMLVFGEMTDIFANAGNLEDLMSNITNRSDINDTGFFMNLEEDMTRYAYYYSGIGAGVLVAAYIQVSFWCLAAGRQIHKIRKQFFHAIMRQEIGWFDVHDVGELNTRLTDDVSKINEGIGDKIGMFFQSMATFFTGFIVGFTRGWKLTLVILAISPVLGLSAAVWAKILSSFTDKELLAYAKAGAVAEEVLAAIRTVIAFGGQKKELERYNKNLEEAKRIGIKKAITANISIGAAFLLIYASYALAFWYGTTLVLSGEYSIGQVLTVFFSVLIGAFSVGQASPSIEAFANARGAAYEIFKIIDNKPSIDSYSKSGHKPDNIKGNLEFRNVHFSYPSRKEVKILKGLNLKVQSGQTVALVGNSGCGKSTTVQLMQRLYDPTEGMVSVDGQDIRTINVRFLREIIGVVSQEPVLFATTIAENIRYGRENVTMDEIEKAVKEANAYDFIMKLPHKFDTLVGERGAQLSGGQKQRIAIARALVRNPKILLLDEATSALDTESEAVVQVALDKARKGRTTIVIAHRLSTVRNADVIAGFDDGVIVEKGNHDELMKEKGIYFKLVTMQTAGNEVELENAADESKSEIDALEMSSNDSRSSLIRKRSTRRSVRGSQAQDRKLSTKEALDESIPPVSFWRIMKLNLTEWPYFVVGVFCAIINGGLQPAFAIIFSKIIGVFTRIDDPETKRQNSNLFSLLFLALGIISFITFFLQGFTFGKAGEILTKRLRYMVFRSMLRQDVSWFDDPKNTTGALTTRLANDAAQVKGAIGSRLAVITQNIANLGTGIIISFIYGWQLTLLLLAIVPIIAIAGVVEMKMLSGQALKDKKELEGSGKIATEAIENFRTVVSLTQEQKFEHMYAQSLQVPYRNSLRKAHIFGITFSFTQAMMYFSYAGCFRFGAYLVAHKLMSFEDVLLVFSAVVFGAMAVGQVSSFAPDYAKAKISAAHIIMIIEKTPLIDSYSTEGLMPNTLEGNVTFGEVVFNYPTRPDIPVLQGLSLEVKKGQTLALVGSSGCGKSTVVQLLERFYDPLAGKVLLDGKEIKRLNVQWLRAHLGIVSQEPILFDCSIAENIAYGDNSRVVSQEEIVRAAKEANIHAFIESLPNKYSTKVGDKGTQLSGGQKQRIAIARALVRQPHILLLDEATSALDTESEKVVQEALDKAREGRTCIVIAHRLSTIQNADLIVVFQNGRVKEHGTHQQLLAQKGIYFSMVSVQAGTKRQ

[2] = hESC survival regulators, cell-based (AID 493140); details: human embryonic stem cell survival screen; stronger effect = higher value;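 note: cells exposed to compounds for four days before counting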
[3] = liver-stage malaria parasite growth inhibition, primary screen, cell-based, HepG2, luciferase luminescence, HepG2 viability (AID 624349; in the data active = parasite load remaining mostly below about 12%, no sharp cut-off; inactive = mostly above about 10%;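 note: 100% = mean of DMSO negative control wells on the same plate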); details: P. berghei liver stage in HepG2, luciferase luminescence, concentration not given here; parasite load remaining: stronger effect = lower value; viability: measured here: HepG2 viability without parasites
[4] = sensitizers of A549 cells to miR-34 induction, primary screen, imaging, A549 dox-inducible miR-34, nuclei and caspase counts (AID 1347080;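 active = compounds whose cell count with miR-34 switched on is under 0.7 times the count with it off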); details: A549 miR-34 inducible, Hoechst nuclei count, 48 h
[5] = circadian clock period modulators, cell-based, LOPAC library, luminescence reporter (AID 2774); details: circadian reporter cells, at 7 µM, actives lie on both sides;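 note: values are relative to mean of DMSO wells on each plate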
[6] = viability rescue of complex I mutant cybrids, primary screen, cell-based, galactose medium, ATP luminescence (AID 1645843;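 active = z-score of at least 1.8 in each of two replicates, scored against plate mean and spread of sample wells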;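 note: positive z means more ATP and so rescue of galactose-driven cybrid death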); details: complex I mutant cybrid cells, 72 h, stronger effect = higher value
[7] = system: Hepatitis C virus NS3 helicase; assay: HCV NS3 helicase inhibitors, primary screen, biochemical, fluorescence polarization, LOPAC1280 library (AID 687035; in the data active = inhibition above about 37%); details: Purified HCV NS3 helicase, Cy5-dT15 ssDNA binding fluorescence polarization; stronger effect = higher value; concentration not given here
[8] = Cy5 fluorescence quenching or enhancement artefacts, artefact control for HCV NS3 helicase inhibitor project, biochemical, LOPAC1280 (AID 687037); details: Cy5-DNA-NS3h complex fluorescence interference counterscreen
[9] = stronger effect = lower value, cell number ratio, induced over uninduced
[10] = measured here: relative caspase fold change +Dox/-Dox
[11] = measured here: total cells with miR-34 induction, stronger effect = lower value
[12] = measured here: total cells without miR-34 induction

Row | Structure (SMILES) | fluorescence slope change [1] | survival [2] | parasite load remaining [3] | viability [3] | fold change [4, 9] | fold change [4, 10] | cell count [4, 11] | cell count [4, 12] | period change [5] | z-score [6] | inhibition [7] | fluorescence ratio (interference) [8]
1 | COc1c(O)cc2c(c1O)C1OC(CO)C(O)C(O)C1OC2=O (stereo not given) | 18.9% (inactive) | 2.17 (inactive) | 89.5% (inactive) | 106% | 0.91 (inactive) | 1.19 | 9380 | 10300 |  |  |  | 
2 | N=C(N)SCCc1cccc(CCSC(=N)N)c1 |  |  |  |  | 1.01 (inactive) | 0.632 | 6390 | 6310 | 0.115 h (inactive) |  |  | 
3 | COc1c2c(nc3ccccc13)OC(C(C)(O)CO)C2 (stereo not given) |  | 14.3 (inactive) | 78.4% (inactive) | 73.1% | 0.919 (inactive) | 0.535 | 8340 | 9080 | 0.065 h (inactive) |  |  | 
4 | Cc1n[nH]c(=O)[nH]c1=O | 50.5% (active) | 3.58 (inactive) | 54.2% (inactive) and 83.7% (inactive) | 111% and 75.4% | 0.871 (inactive) | 1.41 | 8710 | 10000 |  |  |  | 
5 | CCOC(=O)C12CC1/C(=N/O)c1ccccc1O2 (stereo not given) |  |  |  |  | 1.06 (inactive) | 2.7 | 9720 | 9140 | -0.125 h (inactive) | 0.485 (inactive) |  | 
6 | COc1cc(=O)n(C)c2c(OCC(O)C(C)(C)O)cccc12 (stereo not given) | -8.1% (inactive) | 2.75 (inactive) | 88% (inactive) | 97.7% | 0.801 (inactive) | 1.04 | 8320 | 10400 | -0.165 h (inactive) |  |  | 
7 | N=c1ccn2c(n1)OC1[C@@H](O)[C@@H](CO)O[C@H]12 (stereo not given in full) |  |  |  |  | 1.14 (inactive) | 1.55 | 1970 | 1730 | -0.115 h (inactive) | -1.23 (inactive) | -5% (inactive) | 1 (inactive)
8 | CC(=O)O[C@H]1CC2(C)[C@@H](C[C@@H](O)[C@H]3[C@@]4(C)CC[C@@H](O)[C@@H](C)[C@@H]4CC[C@@]32C)C1=C(CCC=C(C)C)C(=O)O (stereo not given in full) |  |  |  |  | 0.982 (inactive) | 1.41 | 9740 | 9920 | -0.06 h (inactive) | 4.71 (active) | -2% (inactive) | 1 (inactive)
